# FAK blocker: FAK kinase inhibitors, primary screen, biochemical; Focal adhesion kinase 1 (Homo sapiens), Q05397; AID 727, 2007; 97,000 tested, 0.84% active; inhibition, %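 (tested at 7 µM)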; biochemical FAK kinase activity assay
# Smad3 inh: Smad3/FoxH1 peptide binding inhibitors, primary screen, biochemical, TR-FRET. Mothers against decapentaplegic homolog 3 (Homo sapiens), P84022. TR-FRET Smad3/Dy647-FoxH1 peptide binding, europium anti-His. inhibition, % at 25 µM. 88,000 tested, 0.29% active. AID 630, 2007;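 active means compounds that reduce the energy-transfer binding signal between the protein and its labelled peptide by more than half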
# ERa coact pot: enhancers of ERα–SRC-1 coactivator binding, primary screen, biochemical, TR-FRET, ERα LBD, low estradiol; 86,000 tested, 1.3% active; TR-FRET ERalpha-LBD/SRC-Cy5 coactivator binding, 2 h; 100 = basal binding, no effect; AID 639, 2007; coactivator binding (% of control), % at 25.6 µM; Estrogen receptor (Homo sapiens), P03372; in the data active means activity above about 200%;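 further: binding measured in presence of low estradiol as agonist stimulus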
# ERb SRC1 inh: inhibitors of ERβ-SRC1 coactivator interaction, primary screen, biochemical, TR-FRET, ERβ LBD, SRC-1 peptide | Estrogen receptor beta (Homo sapiens), Q92731 | TR-FRET ER-beta LBD / SRC1-Cy5 peptide binding; receptor agonist-loaded with 1 µM estradiol | inhibition, % at 25.6 µM | 86,000 tested, 1.3% active | AID 633, 2007;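 active means compounds whose percent inhibition of the receptor-coactivator binding signal exceeds about 50% in the single-dose screen, limit read from the data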
# Target sequence (Q92731 whole entry, looked up, the tested form may be a part): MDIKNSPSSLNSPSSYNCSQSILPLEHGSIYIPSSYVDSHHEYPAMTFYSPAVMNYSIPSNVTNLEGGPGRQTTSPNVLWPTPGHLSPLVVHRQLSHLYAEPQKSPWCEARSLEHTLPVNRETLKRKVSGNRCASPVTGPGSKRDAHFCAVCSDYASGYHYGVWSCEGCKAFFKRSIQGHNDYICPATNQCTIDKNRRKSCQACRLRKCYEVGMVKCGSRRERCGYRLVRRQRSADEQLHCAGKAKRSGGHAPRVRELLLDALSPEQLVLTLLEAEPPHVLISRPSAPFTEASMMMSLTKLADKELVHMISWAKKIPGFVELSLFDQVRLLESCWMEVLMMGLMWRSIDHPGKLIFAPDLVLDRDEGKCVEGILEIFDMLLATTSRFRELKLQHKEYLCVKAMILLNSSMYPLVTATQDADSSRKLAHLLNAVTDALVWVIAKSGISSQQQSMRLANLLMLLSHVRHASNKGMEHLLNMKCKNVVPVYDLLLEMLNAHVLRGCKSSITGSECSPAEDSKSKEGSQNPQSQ
# ERa SRC1 inh: ERα–SRC-1 coactivator interaction inhibitors, primary screen, biochemical, TR-FRET, ERα LBD, estradiol-bound | Estrogen receptor (Homo sapiens), P03372 | TR-FRET ER-alpha LBD / SRC-1 peptide | inhibition, % at 25.6 µM | 86,000 tested, 1.7% active | AID 629, 2007; in the data active means inhibition above about 50%
# FAK inh confirm: FAK kinase inhibitors, retest, confirmation, biochemical; shares compounds with FAK blocker; FAK kinase biochemical inhibition assay; inhibition, % at 7 µM; 750 tested, 28% active; AID 794, 2007
# A number is an active result; – = inactive; · = no result shown; [ ] = remark or other dose. Rows were chosen to be rich in hits. Some 3.3% of all compounds tested hit in one or more screens of this group. Unless noted, no stated cut-off is given here; in the data, active means inhibition above about 19%; inactive means the rest.
SMILES,FAK blocker,Smad3 inh,ERa coact pot,ERb SRC1 inh,ERa SRC1 inh,FAK inh confirm
Cc1ccc(Cl)cc1NC1=C/C(=N\S(=O)(=O)c2cccs2)c2ccccc2C1=O,32,·,·,·,·,23
Nc1nc(N)c(CCCCc2ccccc2)c(N)n1,·,–,·,·,·,·
Cc1ccc(NC(=O)COc2ccc(/C=N/NC(=O)CSCc3ccccc3)cc2)cc1,20,·,·,·,·,–
CCC(=O)Nc1sc2c(c1C(N)=O)CCC2,21,–,–,–,–,–
c1ccc(CSc2nnc(-c3sccc3-n3cccc3)o2)cc1,–,·,·,·,·,·
Cc1cc(=S)[nH]c2ccccc12,–,–,–,–,–,·
NCCNc1ncnc2ccc(Cl)cc12,·,–,·,·,·,·
CCOC(=O)c1sc(C)c2c1NC1(CCCCCC1)NC2=O,68,–,–,–,–,–
O=c1oc2c3c4c(cc2s1)CCCN4CCC3,20,–,–,68[fluorescence artefact?],72[fluorescence artefact?],–
O=C(CN1C(=O)c2ccccc2C1=O)[C@@H](O)CN1C(=O)c2ccccc2C1=O,·,–,·,·,·,·
O=C(CC1C(=O)NCCN1C(=S)Nc1ccccc1)Nc1ccc2c(c1)OCCO2 (stereo not given),23,–,–,–,–,–
Cc1ccc(C)c(/C(=N/N=C(N)N)C2CC2)c1,·,–,·,·,·,·
CCC(=O)c1ccc(OCC(O)CN2CCN(C(c3ccccc3)c3ccccc3)CC2)cc1 (stereo not given),–,–,–,–,–,·
CN(C)CCC(=O)[C@]1(O)CC[C@@H]2[C@H]3CC=C4C[C@@H](O)CC[C@]4(C)[C@@H]3CC[C@]21C,·,–,·,·,·,·
COCCCNC(=O)Cn1cc2c(n1)CCCCC2,·,–,–,–,–,·
O=C(Nc1ccc(F)cc1)Nc1nnc(-c2ccncc2)s1,30,·,·,·,·,–
O=C(CCCn1c(=O)c2sccc2n(Cc2ccc(F)cc2)c1=O)NCc1ccco1,–,–,–,–,–,·
Cc1ccc(-c2c(C#N)c(N)n3c(nc4ccccc43)c2C#N)cc1,24,·,·,·,·,–
COC(=O)c1cc(OC)c(OC)cc1NC(=O)c1cc(-c2ccccc2)nc2ccccc12,21,·,·,·,·,–
N#Cc1cccc(NC(=O)c2ccccc2C(=O)O)c1,22,–,–,–,–,–
O=C(Nc1ccc(F)cc1)N1CCOCC1,–,–,–,–,–,·
Clc1ccc(Br)cc1-c1nc(-c2ccncc2)no1,28,–,246[fluorescence artefact?],–,–,–
